Hits are enriched below; roughly 0.4% of the tested compounds scored in any of these assays.
EPAC1 antagonist: blocks human EPAC1 exchange factor. O95398. EPAC1 GEF assay, Rap1b-BODIPY-GDP exchange fluorescence. Potency, µM (top dose mostly 115 µM), for inactives: top-dose activity change, negative = inhibition, most hits filed as inhibitors. 0.14% of 360,000 active;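 also: potency is read from the fitted curve at half-maximal effect; plate controls were vehicle for no effect and positive control for full effect; nearly all actives have a fitted effect of over 50% in size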
TRPML1 agonist: agonists of human TRPML1 channel; Q9GZU1; TRPML1-expressing cells, Ca2+ dye fluorescence, FDSS; activation, % (test concentration not listed); 0.12% of 410,000 active; AID 624414; in the data active = activation above about 50%; inconclusive = mostly about 30% to 49%; also: 0% is about no effect
Target sequence (Q9GZU1 whole entry, looked up): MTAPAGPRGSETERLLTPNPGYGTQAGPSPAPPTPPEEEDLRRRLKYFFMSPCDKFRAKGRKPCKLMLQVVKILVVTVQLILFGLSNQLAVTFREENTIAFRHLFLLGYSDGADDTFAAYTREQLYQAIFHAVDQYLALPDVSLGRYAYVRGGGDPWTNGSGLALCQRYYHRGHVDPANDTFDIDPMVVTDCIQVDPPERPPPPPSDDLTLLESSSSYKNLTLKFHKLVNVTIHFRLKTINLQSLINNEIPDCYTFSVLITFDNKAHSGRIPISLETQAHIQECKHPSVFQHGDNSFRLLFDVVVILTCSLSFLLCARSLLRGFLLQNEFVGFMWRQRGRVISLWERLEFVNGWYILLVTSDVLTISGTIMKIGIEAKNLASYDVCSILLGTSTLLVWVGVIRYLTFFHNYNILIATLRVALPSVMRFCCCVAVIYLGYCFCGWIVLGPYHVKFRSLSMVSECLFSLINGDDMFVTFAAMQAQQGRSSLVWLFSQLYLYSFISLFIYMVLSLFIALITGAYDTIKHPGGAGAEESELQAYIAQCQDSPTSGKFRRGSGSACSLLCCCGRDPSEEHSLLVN
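Cells: TRPML1-DL, 1X Tet inducer, ~16 h at 37 degrees C/5% CO2. Dye: ABD Ca8 no-wash + quencher, 45-90 min RT. Read: 10 s baseline, compound add, 110 s agonist phase; 54-4 EC80 (4uM final), 110 s antagonist phase.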
EPAC2 antagonist: antagonists of human EPAC2. Q8WZA2. EPAC2 GEF exchange of Rap1B-BODIPY-GDP, fluorescence. Potency, µM (highest dose often 114 µM), for inactives: at the highest dose activity, negative = inhibition, usual class: inhibitors. 0.18% of 360,000 active; also: potency is read from the fitted curve at half-maximal effect; % is scaled to controls: 0 for no effect and ±100 for the full control effect; nearly all actives have a fitted effect of over 45% in size
EPAC2 agonist: activates human EPAC2 exchange factor | EPAC2 activation, biochemical qHTS; response scale: 100% = 6.5 mM cAMP response | AID 720711 | Q8WZA2 | Potency, µM (titrated, usually from 154 µM), for the others: at the top dose activation, hits mostly activators | 0.079% of 360,000 active; also: potency is read from the fitted curve at half-maximal effect; nearly all actives have a fitted effect of over 50% in size
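Setup: EPAC2 100 nM, labeled Rap1B complex 250 nM, free GDP 50 uM. Compound titrations pinned in, brief spin, 5 min room temperature incubation. Kinetic fluorescence read over 30 min, normalized to 6.5 mM cAMP.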
EPAC1 ag: EPAC1 (human) agonism; EPAC1 agonist qHTS, biochemical assay; response scale: 100% = response to 6.5 mM cAMP; 0.073% of 360,000 active; Potency, µM (top dose mostly 154 µM), inactives show at the highest dose activation, most hits filed as activators; also: potency is read from the fitted curve at half-maximal effect; nearly all actives have a fitted effect of over 60% in size
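Nucleotide exchange assay: 100 nM EPAC1 with 250 nM Rap1B loaded with BODIPY-GDP and 50 uM GDP, room temperature. Fluorescence (480/540 nm) read every 5 min for 30 min; signal change normalized to 6.5 mM cAMP as full agonist.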
TRPML1 inh: blocks the human TRPML1 channel; Q9GZU1; 0.02% of 390,000 active; AID 624415; activity change, negative = inhibition, % (no concentration beside the values); TRPML1-inducible cells, Ca2+ dye fluorescence, FDSS; stronger effect = lower value; inhibition of EC80 agonist-evoked calcium signal; in the data active = activity change below about -50%; inconclusive = between about -30% and that limit;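 also: stimulus is agonist 54-4 at its EC80 concentration; % is scaled to controls: 0 for no effect and ±100 for the full control effect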
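Calcium fluorescence in TRPML1-DL cells induced overnight with Tet: a 110 s read after compound pin addition, then a 110 s antagonist read after challenge with 54-4 at 4 uM final (EC80).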
* marks the source's active call; other numbers are inactive results; ? = inconclusive; nt = no result shown. Unless noted, calls follow the shape of the dose curve; as a rule, active = well fitted curve in the direction sought with a large enough effect; inconclusive = small, poorly fitted or top-dose-only effect, or another doubt; inactive = no such curve, though single readings can be large; an effect the other way counts as inactive or inconclusive.

SMILES	EPAC1 antagonist	TRPML1 agonist	EPAC2 antagonist	EPAC2 agonist	EPAC1 ag	TRPML1 inh
CSc1nc(N2CCOCC2)c2c3c(sc2n1)CCCC3	-9.8%	1.0	17.8µM*	2.7%	5.2%	5.3
Nc1nnc(CC(=O)N/N=C/c2cccc([N+](=O)[O-])c2)s1	-4.3%	-0.5	6.8%	4.8%	-3.1%	4.7
COc1ccc(C2N(c3ccc(Cl)cc3)N=C(C(C)=O)N(C)N2C(C)=O)cc1 (configuration not stated)	6.3%	0.0	20µM*	12.7%	5.3%	1.6
COc1cc(C)c(/C=C/C(C)=C/C=C/C(C)=C/C(=O)O)c(C)c1C	?	-0.9	10µM*	-8.1%	-7.7%	11.0
COc1ccc2cc3[n+](cc2c1O)CCc1cc2c(cc1-3)OCO2	?	0.0	89.1µM*	18.8%	-0.4%	nt
O=C(Cn1cnc2scc(-c3cccc([N+](=O)[O-])c3)c2c1=O)NCc1ccco1	56.2µM*	3.0	3.8%	-5.0%	1.0%	-7.8
CCS(=O)(=O)C1=NN2C(=N)/C(=C\c3ccc(OCCOc4cccc(OC)c4)c(OC)c3)C(=O)N=C2S1	?	0.3	?	-1.1%	-5.7%	-11.9
NS(=O)(=O)c1ccc(N/N=C/c2ccccc2C(=O)O)c([N+](=O)[O-])c1	?	-1.2	-6.1%	5.8%	4.0%	-8.4
O=[N+]([O-])c1ccc(C=C2c3ccccc3-c3ccccc32)cc1	nt	-0.8	nt	nt	nt	nt
CC(=O)Nc1cccc(C(=O)/C=C/c2ccc(F)cc2)c1	79.4µM*	0.0	-7.2%	9.1%	-3.0%	31.5
CCOc1ccc2nc(NC3=NC(C)(C)C=C(C)N3)nc(C)c2c1	4.9%	2.3	6.4%	-2.2%	1.5%	65.4

High-throughput results from PubChem.
